A selection: hits, their analogues and other compounds. The true share with any hit is near 2.1%.
Nrf2 block: Nrf2 qHTS screen for inhibitors; A549 ARE-Fluc reporter, luciferase luminescence, 18-24 h; Potency, µM (series often up to 46 µM), inactives show top-dose activity change, negative = inhibition, actives largely listed as inhibitors; 360,000 tested, 2.1% active; AID 504444, 2011; further: potency means the concentration at half of the fitted maximal effect; on the % scale 0 is the no-effect control and ±100 the full control effect; nearly all actives have a fitted effect of over 60% in size
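Cells were seeded and rested 2 h, then exposed to compounds for 18-24 h. CellTiter-Fluor was read first as a viability measure. BugLite was added 15 min before the final luminescent read of ARE-luciferase activity in A549 cells.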
TSG101-PTAP inh: qHTS Assay for Iinhibitors of HIV-1 Budding by Blocking the Interaction of PTAP/TSG101. Tumor susceptibility gene 101 protein (Homo sapiens), Q99816. Fluorescence polarization, FITC-PTAP peptide / Tsg101 binding. Potency, µM (titrated, usually from 115 µM), for the others: at the top dose activity change, negative = inhibition, hits mostly inhibitors. 340,000 tested, under 10 active. AID 493005, 2010; active means well fitted inhibition curve with a large enough effect in the main read-out, with a control signal flat, not every such curve was filed as active; inconclusive means small, poorly fitted or top-dose-only effect, or effect the other way, or a change in a side signal; inactive means no such curve, though single readings can be large or run the other way; further: potency means the concentration at half of the fitted maximal effect; % of control where 0% means no effect
Target sequence (Q99816 whole entry, looked up): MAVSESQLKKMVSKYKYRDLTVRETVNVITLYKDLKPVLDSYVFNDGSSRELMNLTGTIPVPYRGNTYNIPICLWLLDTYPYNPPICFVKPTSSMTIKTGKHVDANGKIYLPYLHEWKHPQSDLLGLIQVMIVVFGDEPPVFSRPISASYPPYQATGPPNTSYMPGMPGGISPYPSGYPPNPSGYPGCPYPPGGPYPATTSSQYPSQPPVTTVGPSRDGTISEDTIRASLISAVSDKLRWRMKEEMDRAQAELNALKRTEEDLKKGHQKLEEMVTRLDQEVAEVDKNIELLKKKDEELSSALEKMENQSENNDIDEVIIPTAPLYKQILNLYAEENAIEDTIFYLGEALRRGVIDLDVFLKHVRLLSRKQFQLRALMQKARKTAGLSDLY
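Fluorescence anisotropy tracks displacement of a FITC-tagged PTAP peptide (50 nM) from the Tsg101 binding domain (10 uM), following a 20 min room-temperature incubation at pH 7.5.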
Nrf2 ARE act: qHTS of Nrf2 Activators. AREc32 ARE-luciferase reporter (MCF7-derived line), luminescence, 24 h. Potency, µM (highest dose often 46.1 µM), inactives show at the top dose activation, actives largely listed as activators. AID 624171, 2012. 410,000 tested, 0.31% active; further: potency means the concentration at half of the fitted maximal effect; % of control where 0% means no effect; nearly all actives have a fitted effect of over 65% in size
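For detection, Steady-Glo was added and plates sat 30 min at RT; before that, AREc32_Fluc cells grown overnight in OPTI-MEM/5% FBS had been treated with 23 nL compound for 24 hr at 37 deg C.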
Glioma ERSR ind: qHTS for Inducers of the Endoplasmic Reticulum Stress Response (ERSR) in Human Glioma: qHTS | U87-MG GRP78 promoter luciferase reporter, 16 h | Potency, µM, without a hit: at the top dose activation, usual class: activators | 420,000 tested, 0.02% active | AID 602332, 2012; further: potency means the concentration at half of the fitted maximal effect; series mostly up to about 76 µM; % of control where 0% means no effect; nearly all actives have a fitted effect of over 35% in size
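Stably transfected U87-MG human glioma cells carrying a GRP78-based luminescent sensor were seeded at 1000 cells/well, pin-dosed with compounds and incubated 16 h. Luciferase reagent was then added, and end-point luminescence was read after 10 min at room temperature.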
A549 tox: Nrf2 qHTS screen for inhibitors: counterscreen for cytotoxicity. A549 ARE-Fluc cells, CellTiter-Fluor viability, 18-24 h. Potency, µM (top dose mostly 46 µM), inactives show top-dose activity change, negative = cytotoxicity, hits mostly inhibitors. 390,000 tested, 0.16% active; further: potency means the concentration at half of the fitted maximal effect; on the % scale 0 is the no-effect control and ±100 the full control effect
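A549 ARE_Fluc cells in 5% FBS OPTI-MEM were exposed to compounds in concentration-response for 18-24 h at 37 deg C. Viability was read by CellTiter-Fluor fluorescence (Ex 405/Em 525) after 30 min, before the luciferase read.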
miR-21 act: qHTS Assay for Modulators of miRNAs and/orActivators of miR-21; Potency, µM (doses to about 38.3 µM), without a hit: top-dose activity change, positive = activation, hits mostly activators; HeLa miR-21 FLuc reporter, luciferase, 48 h; 340,000 tested, under 10 active; AID 2288, 2010;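 further: % of control where 0% means no effect; miR-21 action dims this reporter so a rising signal means less miR-21 action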
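HeLa cells endogenously expressing miR-21, stably carrying CMV-driven firefly luciferase with a downstream miR-21 binding site, 2000 cells/well. Titrations up to approximately 40 uM, 48 hours; luciferase luminescence read.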
* = called active by the depositor; ? = inconclusive; · = not tested or not shown; [ ] = dose if it differs, or a comment. Unless noted, the call rests on the fitted dose curve; in most records, active means well fitted curve in the direction sought with a large enough effect; inconclusive means small, poorly fitted or top-dose-only effect, or another doubt; inactive means no such curve, though single readings can be large; an effect the other way counts as inactive or inconclusive.

SMILES | Nrf2 block | TSG101-PTAP inh | Nrf2 ARE act | Glioma ERSR ind | A549 tox | miR-21 act
Cn1cnnc1Sc1ccc(CN2CCOc3ccc(C4=CCCCC4)cc3C2)o1 | · | · | · | -5.0% | · | ·
O=C(Nc1cccc(S(=O)(=O)N2CCCCCC2)c1)C1CCN(C(=O)c2ccc(F)cc2)CC1 | 25.9µM* | -0.1% | -0.3% | -0.9% | -3.6% | ·
O=C(Nc1ccccc1)c1cc2ccccc2c(=O)s1 | -7.8% | -2.6% | 10µM* | 5.1% | -5.4% | -0.6%
O=C(/C=C/Nc1ccccc1O)c1ccco1 | 4.4% | -4.4% | 11.2µM* | -0.5% | -10.5% | -62.2%
COc1cccc(NS(=O)(=O)c2ccc3c(c2)NC(=O)C(C)S3)c1 (stereo not given) | 20.6µM* | -8.2% | 1.9% | -2.3% | -12.9% | 13.1%
CCC1CCCCN1S(=O)(=O)c1ccc(NC(=O)c2cccnc2)cc1 (stereo not given) | -19.3% | · | 2.0% | -5.0% | 10.4% | -21.5%
CCc1cc[n+](CC(=O)c2ccc(F)cc2)cc1C(=O)O | · | · | · | -2.2% | · | ·
O=C1CCc2cc(S(=O)(=O)Nc3cccc(Br)c3)ccc2N1 | ? | · | · | · | -1.9% | ·
CC1CCN(S(=O)(=O)c2ccc(C(=O)Nc3nnc(-c4ccco4)o3)cc2)CC1 | 8.2µM* | -4.3% | -0.5% | -1.7% | -0.1% | 24.3%
Cc1cc(Cl)ccc1OCC(=O)NCC1Cc2cc(-c3cnccn3)ccc2O1 (stereo not given) | · | · | · | -5.1% | · | ·
O=C(OCC1OC(OC(=O)c2cc(O)c(O)c(OC(=O)c3cc(O)c(O)c(O)c3)c2)[C@@H](OC(=O)c2cc(O)c(O)c(OC(=O)c3cc(O)c(O)c(O)c3)c2)C(OC(=O)c2cc(O)c(O)c(OC(=O)c3cc(O)c(O)c(O)c3)c2)C1OC(=O)c1cc(O)c(O)c(OC(=O)c2cc(O)c(O)c(O)c2)c1)c1cc(O)c(O)c(OC(=O)c2cc(O)c(O)c(O)c2)c1 (stereo not given in full) | · | · | · | -11.8% | · | ·
CSc1ccc(/C=C/c2cc(=O)c3ccccc3[nH]2)cc1 | -15.2% | 0.2% | 4.2%[9.22 µM] | 6.1% | 2.0% | -27.0%
CC(C)c1c(C(=O)N(C)C2CCN(C)CC2)cnn1-c1nccc(-c2ccco2)n1 | · | · | · | 1.1% | · | ·
O=c1cc(/C=C/c2cccs2)[nH]c2ccccc12 | 13µM* | -5.3% | 0.1% | 1.4% | -14.1% | 15.8%
COc1ccc(NC(=O)c2cc3c(s2)CCC(C)C3)cc1S(=O)(=O)N1CCOCC1 (stereo not given) | 18.4µM* | -1.2% | 0.4%[9.22 µM] | 0.9% | -16.8% | 29.8%
COc1ccccc1NC(=O)c1ccc(S(=O)(=O)N2CCC(C)CC2)cc1 | 8.2µM* | -2.5% | -0.6% | -5.1% | -0.2% | 9.1%
Cc1oc(-c2cc(F)ccc2F)nc1CN1CCC(C(=O)N2CCOCC2)CC1 | 9.4% | 1.1% | 0.6% | -2.7% | -7.2% | 0.1%
COc1ccc(CNC(=O)c2cnn(-c3nccc(-c4ccco4)n3)c2C)cc1OC | · | · | · | 2.5% | · | ·
COc1ccc(OC)c(Nc2nc3nonc3nc2N2CCCC(C)C2)c1 (stereo not given) | -7.7% | 1.7% | 4.0% | -3.1% | 3.8% | -5.4%
O=C(COc1ccccc1C(=O)Nc1cccnc1)Nc1ccc(Br)cc1 | · | · | · | -0.8% | · | ·
Cc1cccc(Cn2cnc3c(cnn3C(C)(C)C)c2=O)c1F | · | · | · | -2.3% | · | ·
CC1CCCN(c2nc3nonc3nc2Nc2ccccc2F)C1 (stereo not given) | ? | -3.2% | 0.4% | -1.5% | -2.6% | -1.5%
Cc1cc(-c2cccc([N+](=O)[O-])c2)nc2ccccc12 | 26.2% | -0.4% | ? | 1.8% | -5.6% | -19.8%
O=C(N/N=C/c1ccc([N+](=O)[O-])o1)C1CCCC1 | 16.4µM* | -4.2% | -0.8% | 7.2% | ? | 16.6%
O=c1c2cn[nH]c2nc(SCc2cccc(Br)c2)n1-c1ccc(Cl)cc1 | · | · | 1.8% | -3.5% | 5.6% | ?
COc1ccc(Nc2nc3nonc3nc2N2CCCCC2)cc1 | 25.9µM* | -0.8% | 3.9% | -0.7% | -10.5% | 9.0%
C[C@@H]1CN([C@H](C)CO)C(=O)c2cc(NC(=O)Nc3ccc(C(F)(F)F)cc3)ccc2O[C@H]1CN(C)S(=O)(=O)c1ccccc1 | 16.4µM* | -0.7% | 0.3% | -3.5% | ? | ·
COc1ccc(OC)c(-c2csc(NC(=O)c3ccc(F)cc3)n2)c1 | 18.4µM* | -1.8% | 5.9% | 4.0% | -4.8% | 12.4%
